Laboratory results reported in PubChem BioAssay AID1159580 (chemical genetic matrix, 2015).
The campaign covered roughly 5,500 compounds. About 2,000 (36%) were called active. Not shown: some 18% with an inconclusive outcome. No stated cut-off is given here; in the data, active means normalized growth mostly below about 0.91 (no sharp cut-off); inconclusive means no clear call, values can overlap the other calls; inactive means mostly above about 0.92. This is one part of the list.

Assay: chemical genetic growth profiling, strain panel (AID 1159580);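 further: tested at 20 µM; growth read once vehicle control cultures reached saturation at 30 °C; 1 = growth at the plate median or of vehicle wells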
Settings: growth OD

Measured: normalized growth

COc1cccc2c1CCC1=CC(=O)CC[C@@]12C
inactive: S. cerevisiae deletion strains, locus YJR075W, strain HOC1, stronger effect = lower value 0.973 | S. cerevisiae deletion strains, locus YKL009W, strain mrt4, stronger effect = lower value 0.98 | S. cerevisiae deletion strains, locus YKL068W, stronger effect = lower value 1 | S. cerevisiae deletion strains, locus YKL085W, strain MDH1 (second series), stronger effect = lower value 0.982 | S. cerevisiae deletion strains, locus YKL085W, strain MDH1, stronger effect = lower value 0.982 | S. cerevisiae deletion strains, locus YKL160W, strain elf1, stronger effect = lower value 1 | S. cerevisiae deletion strains, locus YKL190W, strain CNB1, stronger effect = lower value 1.01 | S. cerevisiae deletion strains, locus YKR001C, strain vps1, stronger effect = lower value 0.986 | S. cerevisiae deletion strains, locus YKR026C, strain gcn3, stronger effect = lower value 0.994 | S. cerevisiae deletion strains, locus YKR091W, strain srl3, stronger effect = lower value 0.998 | S. cerevisiae deletion strains, locus YLL001W, strain dnm1, stronger effect = lower value 1 | S. cerevisiae deletion strains, locus YLL026W, stronger effect = lower value 0.992 | S. cerevisiae deletion strains, locus YLL041C, strain sdh2, stronger effect = lower value 0.995 | S. cerevisiae deletion strains, locus YLR027C, strain aat2, stronger effect = lower value 1.01 | S. cerevisiae deletion strains, locus YLR039C, strain RIC1, stronger effect = lower value 1.1 | S. cerevisiae deletion strains, locus YLR058C, strain SHM2, stronger effect = lower value 0.993 | S. cerevisiae deletion strains, locus YLR102C, strain apc9, stronger effect = lower value 0.993 | S. cerevisiae deletion strains, locus YLR221C, strain rsa3, stronger effect = lower value 0.988 | S. cerevisiae deletion strains, locus YLR258W, strain gsy2, stronger effect = lower value 0.999 | S. cerevisiae deletion strains, locus YLR262C, strain YPT6 (second series), stronger effect = lower value 1.05 | S. cerevisiae deletion strains, locus YLR262C, strain YPT6, stronger effect = lower value 1.1 | S. cerevisiae deletion strains, locus YLR268W, strain sec22, stronger effect = lower value 0.973 | S. cerevisiae deletion strains, locus YLR320W, strain mms22, stronger effect = lower value 1 | S. cerevisiae deletion strains, locus YLR330W, strain CHS5, stronger effect = lower value 0.998 | S. cerevisiae deletion strains, locus YLR342W, strain FKS1 (second series), stronger effect = lower value 0.941 | S. cerevisiae deletion strains, locus YLR342W, strain FKS1, stronger effect = lower value 0.997 | S. cerevisiae deletion strains, locus YLR357W, strain rsc2, stronger effect = lower value 1.02 | S. cerevisiae deletion strains, locus YLR370C, strain arc18, stronger effect = lower value 0.99 | S. cerevisiae deletion strains, locus YLR371W, strain rom2, stronger effect = lower value 0.988 | S. cerevisiae deletion strains, locus YLR384C, strain iki3, stronger effect = lower value 1.02 | S. cerevisiae deletion strains, locus YLR418C, strain cdc73, stronger effect = lower value 0.9 | S. cerevisiae deletion strains, locus YML016C, strain PPZ1, stronger effect = lower value 0.989 | S. cerevisiae deletion strains, locus YML032C, strain rad52, stronger effect = lower value 0.988 | S. cerevisiae deletion strains, locus YML120C, strain ndi1, stronger effect = lower value 0.988 | S. cerevisiae deletion strains, locus YML124C, strain tub3, stronger effect = lower value 0.988 | S. cerevisiae deletion strains, locus YMR058W, strain fet3, stronger effect = lower value 1 | S. cerevisiae deletion strains, locus YMR078C, strain ctf18, stronger effect = lower value 0.985 | S. cerevisiae deletion strains, locus YMR125W, strain sto1, stronger effect = lower value 1 | S. cerevisiae deletion strains, locus YMR129W, stronger effect = lower value 0.991 | S. cerevisiae deletion strains, locus YMR205C, strain PFK2, stronger effect = lower value 1 | S. cerevisiae deletion strains, locus YMR223W, strain ubp8, stronger effect = lower value 0.964 | S. cerevisiae deletion strains, locus YMR231W, strain pep5, stronger effect = lower value 1 | S. cerevisiae deletion strains, locus YMR263W, strain SAP30, stronger effect = lower value 0.978 | S. cerevisiae deletion strains, locus YMR307W, strain GAS1, stronger effect = lower value 0.957 | S. cerevisiae deletion strains, locus YNL067W, strain RPL9B, stronger effect = lower value 0.984 | S. cerevisiae deletion strains, locus YNL071W, strain lat1, stronger effect = lower value 1 | S. cerevisiae deletion strains, locus YNL128W, strain TEP1, stronger effect = lower value 1.01 | S. cerevisiae deletion strains, locus YNL153C, strain GIM3, stronger effect = lower value 0.989 | S. cerevisiae deletion strains, locus YNL209W, strain ssb2, stronger effect = lower value 1.02 | S. cerevisiae deletion strains, locus YNL233W, strain BNI4, stronger effect = lower value 0.988 | S. cerevisiae deletion strains, locus YNL248C, strain rpa49, stronger effect = lower value 1.01 | S. cerevisiae deletion strains, locus YNL250W, strain rad50, stronger effect = lower value 0.997 | S. cerevisiae deletion strains, locus YNL271C, strain bni1, stronger effect = lower value 0.985 | S. cerevisiae deletion strains, locus YNL298W, strain CLA4, stronger effect = lower value 0.969 | S. cerevisiae deletion strains, locus YNL307C, strain MCK1, stronger effect = lower value 0.933 | S. cerevisiae deletion strains, locus YNL322C, strain KRE1 (second series), stronger effect = lower value 1.01 | S. cerevisiae deletion strains, locus YNL322C, strain KRE1, stronger effect = lower value 1 | S. cerevisiae deletion strains, locus YNR049C, strain mso1, stronger effect = lower value 1.02 | S. cerevisiae deletion strains, locus YNR052C, strain pop2, stronger effect = lower value 0.996 | S. cerevisiae deletion strains, locus YOL006C, strain TOP1, stronger effect = lower value 0.863 | S. cerevisiae deletion strains, locus YOL012C, strain htz1 1.1 | S. cerevisiae deletion strains, locus YOL147C, strain pex11, stronger effect = lower value 0.982 | S. cerevisiae deletion strains, locus YOR001W, strain rrp6, stronger effect = lower value 1.02 | S. cerevisiae deletion strains, locus YOR061W, strain CKA2, stronger effect = lower value 0.996 | S. cerevisiae deletion strains, locus YOR069W, strain VPS5, stronger effect = lower value 1 | S. cerevisiae deletion strains, locus YOR070C, strain gyp1, stronger effect = lower value 1 | S. cerevisiae deletion strains, locus YOR080W, strain dia2, stronger effect = lower value 1 | S. cerevisiae deletion strains, locus YOR083W, strain WHI5, stronger effect = lower value 1.01 | S. cerevisiae deletion strains, locus YOR106W, strain vam3, stronger effect = lower value 1.01 | S. cerevisiae deletion strains, locus YOR136W, strain idh2, stronger effect = lower value 0.992 | S. cerevisiae deletion strains, locus YOR144C, strain elg1, stronger effect = lower value 0.991 | S. cerevisiae deletion strains, locus YOR184W, strain ser1, stronger effect = lower value 0.913 | S. cerevisiae deletion strains, locus YOR265W, strain rbl2, stronger effect = lower value 1 | S. cerevisiae deletion strains, locus YOR270C, strain vph1, stronger effect = lower value 0.915 | S. cerevisiae deletion strains, locus YOR290C, strain snf2, stronger effect = lower value 1.02 | S. cerevisiae deletion strains, locus YOR316C, strain cot1, stronger effect = lower value 0.99 | S. cerevisiae deletion strains, locus YPL051W, strain arl3, stronger effect = lower value 1 | S. cerevisiae deletion strains, locus YPL055C, strain LGE1, stronger effect = lower value 0.946 | S. cerevisiae deletion strains, locus YPL078C, strain atp4, stronger effect = lower value 1 | S. cerevisiae deletion strains, locus YPL106C, strain sse1, stronger effect = lower value 1.02 | S. cerevisiae deletion strains, locus YPL240C, strain hsp82, stronger effect = lower value 0.995 | S. cerevisiae deletion strains, locus YPL241C, strain CIN2, stronger effect = lower value 1 | S. cerevisiae deletion strains, locus YPR119W, strain clb2, stronger effect = lower value 0.989 | S. cerevisiae deletion strains, locus YPR141C, strain kar3, stronger effect = lower value 0.997 | S. cerevisiae deletion strains, locus YPR163C, strain tif3, stronger effect = lower value 0.979 | S. cerevisiae deletion strains, locus YPR167C, strain met16, stronger effect = lower value 0.983 | S. cerevisiae deletion strains, strain wtn01, stronger effect = lower value 0.96 | S. cerevisiae strains, strain wild type, stronger effect = lower value 1.01
